# Where “and” joins values, the source holds several entries; their conditions need not be identical. Identical values can stand only once. Results filed as inconclusive are left out. Entries that show only a call come without a potency. Values without a mark were called inactive. Calls of active or inactive are those of the source. Unless noted, calls follow the shape of the dose curve; as a rule, active = well fitted curve in the direction sought with a large enough effect in the repeat runs; inconclusive = weak or mixed curves; inactive = no such curve, though single readings can be large; an effect the other way counts as inactive or inconclusive.
# System: not listed separately
# Assay: qHTS assay to identify small molecule antagonists of the androgen receptor (AR) signaling pathway using the MDA cell line in the presence of 0.5 nM R1881 - cell viability counter screen (AID 1259242); also: nearly all actives have a fitted effect of over 45% in size
# Details: MDA-kb2 viability, CellTiter-Fluor protease fluorescence, 16 h; series mostly up to 92.4 µM; viability change, negative = cytotoxic: at the top concentration
# Procedure, shortened: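 Live-cell protease fluorescence, CellTiter-Fluor, 30 min at 37C. Cells: MDA-kb2, 3,000/well, preincubated 5 hr. Compounds plus 0.5 nM R1881 final, 16 hr, 37C, 0% CO2.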
row,Compound,outcome
1,[N-]=[N+]=CC(=O)OC[C@H](N)C(=O)O,inactive
2,CCOP(=S)(OCC)Oc1ccc([N+](=O)[O-])cc1,inactive
3,Cl[C@H]1OCCO[C@@H]1Cl,inactive
4,Nc1ccc(N)cc1,inactive
5,CCCCCCCCCCCCCCCCCC(=O)O,inactive
6,O=C(O)CCCc1ccc(N(CCCl)CCCl)cc1,inactive
7,OC[C@@H](O)[C@H]1O[C@@H]2O[C@H](C(Cl)(Cl)Cl)O[C@@H]2[C@H]1O,inactive
8,CC(C)c1cccc(C(C)C)c1O,inactive
9,CC(C)CCCCCCOC(=O)c1ccccc1C(=O)OCCCCCCC(C)C,inactive
10,O=P1(NCCCl)OCCCN1CCCl (stereo unspecified),inactive
11,CNC(=O)O/N=C(\SC)C(=O)N(C)C,inactive
12,O=C(O)Cc1ccccc1,inactive
13,N#Cc1cccc(C#N)c1,inactive
14,Oc1c(Br)cc(Br)cc1Br,inactive
15,c1ccc2c(c1)CCCC2,inactive
16,O=[N+]([O-])c1ccc(Cl)cc1,inactive

row,Compound,outcome
1,C/C=C/c1ccc2c(c1)OCO2,inactive
2,CN(C)C(=O)C(c1ccccc1)c1ccccc1,inactive
3,CC12CC1(C)C(=O)N(c1cc(Cl)cc(Cl)c1)C2=O (stereo unspecified),inactive
4,Cc1ccccc1N,inactive
5,Clc1cnc(Oc2ccc(Oc3ncc(Cl)cc3Cl)cc2)c(Cl)c1,inactive
6,CC(=O)/C=C/c1ccccc1,inactive
7,CC(=O)C1CCOC1=O (stereo unspecified),inactive
8,Cc1ccc(N=C=O)cc1N=C=O,inactive
9,C=CC(=O)OCCCCCC(C)C,inactive
10,COC(=O)Nc1cccc(OC(=O)Nc2cccc(C)c2)c1,inactive
11,O=S(=O)(O)OOS(=O)(=O)O,inactive
12,Cc1ccc(N)cc1,inactive
13,CC[N+](=O)[O-],inactive
14,CN1C(=O)CCS(=O)(=O)C1c1ccc(Cl)cc1 (stereo unspecified),inactive
15,C=CC(=O)OCC(CC)CCCC (stereo unspecified),inactive

# Target: Androgen receptor (Homo sapiens) (UniProt P10275)
# Assay: qHTS assay to identify small molecule antagonists of the androgen receptor (AR) signaling pathway using the MDA cell line in the presence of 0.5 nM R1881 (AID 1259243); also: nearly all actives have a fitted effect of over 50% in size; also: potency is read from the fitted curve at half-maximal effect
# Details: MDA-kb2 MMTV-luciferase, R1881 0.5 nM, 16 h; series mostly up to 92.4 µM; activity, negative = inhibition: at the top concentration
# Procedure, shortened: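 MDA-kb2, MMTV-luc (AR/GR elements); 3,000 cells/well; cpd + 0.5 nM R1881 final; 16 hr 37C, 0% CO2; ONE-Glo 30 min RT; luminescence.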
# Sequence of Androgen receptor (Homo sapiens) (P10275 whole entry, looked up): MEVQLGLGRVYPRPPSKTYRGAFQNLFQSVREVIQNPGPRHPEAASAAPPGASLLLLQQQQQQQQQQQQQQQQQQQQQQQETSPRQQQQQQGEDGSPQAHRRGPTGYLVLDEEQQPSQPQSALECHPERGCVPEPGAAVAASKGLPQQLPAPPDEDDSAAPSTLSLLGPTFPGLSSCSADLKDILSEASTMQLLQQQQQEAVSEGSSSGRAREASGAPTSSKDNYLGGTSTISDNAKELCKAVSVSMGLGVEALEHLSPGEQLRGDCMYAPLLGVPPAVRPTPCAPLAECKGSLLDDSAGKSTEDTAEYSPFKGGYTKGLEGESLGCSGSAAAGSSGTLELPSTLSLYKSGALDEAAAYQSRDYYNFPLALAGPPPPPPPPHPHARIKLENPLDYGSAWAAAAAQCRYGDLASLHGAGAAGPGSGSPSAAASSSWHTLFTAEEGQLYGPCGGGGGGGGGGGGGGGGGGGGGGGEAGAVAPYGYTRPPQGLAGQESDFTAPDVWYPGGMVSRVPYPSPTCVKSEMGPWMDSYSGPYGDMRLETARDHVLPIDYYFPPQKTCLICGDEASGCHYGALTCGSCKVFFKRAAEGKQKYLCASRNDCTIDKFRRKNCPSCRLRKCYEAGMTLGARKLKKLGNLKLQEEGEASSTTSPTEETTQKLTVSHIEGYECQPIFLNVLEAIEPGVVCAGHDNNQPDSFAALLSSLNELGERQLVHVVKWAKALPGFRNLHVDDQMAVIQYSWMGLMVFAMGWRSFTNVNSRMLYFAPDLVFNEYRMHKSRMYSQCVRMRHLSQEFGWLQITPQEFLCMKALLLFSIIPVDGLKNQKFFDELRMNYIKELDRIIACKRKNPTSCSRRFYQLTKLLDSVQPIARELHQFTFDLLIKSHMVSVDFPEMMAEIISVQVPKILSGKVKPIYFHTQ
row,Compound,Potency
1,CC(C)c1cccc(C(C)C)c1O,inactive
2,CC(C)CCCCCCOC(=O)c1ccccc1C(=O)OCCCCCCC(C)C,inactive
3,CNC(=O)O/N=C(\SC)C(=O)N(C)C,inactive
4,c1ccc2c(c1)CCCC2,inactive
5,CC12CC1(C)C(=O)N(c1cc(Cl)cc(Cl)c1)C2=O (stereo unspecified),1.21 µM (active) and 1.37 µM (active)
6,C=CC(=O)OCCCCCC(C)C,inactive

# Target: Estrogen receptor (Homo sapiens) (UniProt P03372)
# Assay: qHTS assay to identify small molecule antagonists of the estrogen receptor alpha (ER-alpha) signaling pathway using the BG1 cell line in the presence of 0.1 nM 17-beta-estradiol (AID 1259244); also: nearly all actives have a fitted effect of over 50% in size
# Details: VM7Luc4E2 (BG1) ERE-luciferase, antagonist mode, 0.1 nM E2, 22 h; series mostly up to 92.4 µM; activity change, negative = inhibition: at the top concentration
# Procedure, shortened: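 Luminescence after ONE-Glo (30 min, room temperature) measured ERE-luciferase activity in VM7Luc4E2 cells treated 22 h with compound and 0.1 nM final 17beta-estradiol as stimulator.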
# Sequence of Estrogen receptor (Homo sapiens) (P03372 whole entry, looked up): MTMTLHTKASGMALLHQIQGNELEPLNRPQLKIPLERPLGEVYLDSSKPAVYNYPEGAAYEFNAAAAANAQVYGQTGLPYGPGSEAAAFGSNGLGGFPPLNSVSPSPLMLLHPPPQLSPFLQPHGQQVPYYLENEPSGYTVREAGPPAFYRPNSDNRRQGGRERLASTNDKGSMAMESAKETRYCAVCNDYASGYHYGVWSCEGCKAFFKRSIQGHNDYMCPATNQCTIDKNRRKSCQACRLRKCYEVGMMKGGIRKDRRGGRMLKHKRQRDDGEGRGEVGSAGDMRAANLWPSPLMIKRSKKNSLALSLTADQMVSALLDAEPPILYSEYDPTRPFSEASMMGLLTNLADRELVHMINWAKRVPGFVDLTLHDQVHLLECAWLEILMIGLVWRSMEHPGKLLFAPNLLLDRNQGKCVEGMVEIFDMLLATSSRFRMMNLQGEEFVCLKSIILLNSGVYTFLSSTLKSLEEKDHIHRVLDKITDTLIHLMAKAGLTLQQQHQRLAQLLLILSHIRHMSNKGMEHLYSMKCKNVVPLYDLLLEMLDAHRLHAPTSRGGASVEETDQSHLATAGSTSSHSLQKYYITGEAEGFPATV
row,Compound,Potency
1,O=C(O)CCCc1ccc(N(CCCl)CCCl)cc1,inactive
2,OC[C@@H](O)[C@H]1O[C@@H]2O[C@H](C(Cl)(Cl)Cl)O[C@@H]2[C@H]1O,inactive
3,CC(C)c1cccc(C(C)C)c1O,inactive
4,CC(C)CCCCCCOC(=O)c1ccccc1C(=O)OCCCCCCC(C)C,inactive
5,CNC(=O)O/N=C(\SC)C(=O)N(C)C,inactive
6,O=C(O)Cc1ccccc1,inactive
7,Oc1c(Br)cc(Br)cc1Br,inactive
8,c1ccc2c(c1)CCCC2,inactive
9,C=CC(=O)OCCCCCC(C)C,inactive

# System: not listed separately
# Assay: qHTS assay to identify small molecule phospholipidosis (PLD) inducers (AID 1259344; active = well fitted curve in the direction sought with a large enough effect; an effect the other way counts as inactive or inconclusive)
# Details: HepG2 phospholipidosis, LipidTOX Red imaging, 24 h; series mostly up to 38.3 µM; PLD induction: at the top concentration
# Procedure, shortened: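 Read-out is LipidTOX Red fluorescence (ex 595/em 615) imaged in HepG2 cells after 24 h compound exposure at 37 C, with Hoechst nuclear counterstain (ex 352/em 461) allowing per-cell normalisation.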
Compound,PLD induction,Potency
[N-]=[N+]=CC(=O)OC[C@H](N)C(=O)O,0.333%,
Nc1ccc(N)cc1,5.97%,
O=C(O)CCCc1ccc(N(CCCl)CCCl)cc1,0.709%,
OC[C@@H](O)[C@H]1O[C@@H]2O[C@H](C(Cl)(Cl)Cl)O[C@@H]2[C@H]1O,-0.318%,
CC(C)c1cccc(C(C)C)c1O,-0.565%,
O=P1(NCCCl)OCCCN1CCCl (stereo unspecified),-0.534% [at 15.5 µM],
O=C(O)Cc1ccccc1,-1.67%,
Oc1c(Br)cc(Br)cc1Br,0.45%,
CN1C(=O)CCS(=O)(=O)C1c1ccc(Cl)cc1 (stereo unspecified),,inactive

# System: not listed separately
# Assay: qHTS assay to identify small molecule HDAC inhibitors (AID 1259364); also: potency is read from the fitted curve at half-maximal effect;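 also: wild-type HCT-116 cells with endogenous class I/II HDAC activity; nearly all actives have a fitted effect of over 45% in size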; as to activity change, negative = inhibition: top concentration of the series differs between compounds
# Details: HCT-116 HDAC-Glo I/II luminescence, 2 h; series mostly up to 92.4 µM; activity change, negative = inhibition: at the top concentration
# Procedure, shortened: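 HCT-116 (wild type), 1,500 cells/well, overnight; compound 2 hr 37C 5% CO2; HDAC-Glo I/II reagent 30 min RT; luminescence readout.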
row,Compound,Potency
1,[N-]=[N+]=CC(=O)OC[C@H](N)C(=O)O,inactive
2,CCOP(=S)(OCC)Oc1ccc([N+](=O)[O-])cc1,inactive
3,Cl[C@H]1OCCO[C@@H]1Cl,inactive
4,Nc1ccc(N)cc1,inactive
5,CCCCCCCCCCCCCCCCCC(=O)O,inactive
6,O=C(O)CCCc1ccc(N(CCCl)CCCl)cc1,inactive
7,OC[C@@H](O)[C@H]1O[C@@H]2O[C@H](C(Cl)(Cl)Cl)O[C@@H]2[C@H]1O,inactive
8,CC(C)c1cccc(C(C)C)c1O,inactive
9,CC(C)CCCCCCOC(=O)c1ccccc1C(=O)OCCCCCCC(C)C,inactive
10,O=P1(NCCCl)OCCCN1CCCl (stereo unspecified),inactive
11,CNC(=O)O/N=C(\SC)C(=O)N(C)C,inactive
12,O=C(O)Cc1ccccc1,inactive
13,N#Cc1cccc(C#N)c1,inactive
14,Oc1c(Br)cc(Br)cc1Br,inactive
15,c1ccc2c(c1)CCCC2,inactive
16,O=[N+]([O-])c1ccc(Cl)cc1,inactive

row,Compound,Potency
1,C/C=C/c1ccc2c(c1)OCO2,inactive
2,CN(C)C(=O)C(c1ccccc1)c1ccccc1,inactive
3,CC12CC1(C)C(=O)N(c1cc(Cl)cc(Cl)c1)C2=O (stereo unspecified),inactive
4,Cc1ccccc1N,inactive
5,Clc1cnc(Oc2ccc(Oc3ncc(Cl)cc3Cl)cc2)c(Cl)c1,inactive
6,CC(=O)/C=C/c1ccccc1,inactive
7,CC(=O)C1CCOC1=O (stereo unspecified),inactive
8,Cc1ccc(N=C=O)cc1N=C=O,inactive
9,C=CC(=O)OCCCCCC(C)C,inactive
10,COC(=O)Nc1cccc(OC(=O)Nc2cccc(C)c2)c1,27.3 µM (active) and 30.6 µM (active)
11,O=S(=O)(O)OOS(=O)(=O)O,inactive
12,Cc1ccc(N)cc1,inactive
13,CC[N+](=O)[O-],inactive
14,CN1C(=O)CCS(=O)(=O)C1c1ccc(Cl)cc1 (stereo unspecified),inactive
15,C=CC(=O)OCC(CC)CCCC (stereo unspecified),inactive

# — PubChem BioAssay (Tox21)
